# Bioassay records deposited in PubChem BioAssay by National Center for Advancing Translational Sciences (NCATS).
# Vaccinia mCherry = qHTS for Stage-Specific Inhibitors of Vaccinia Orthopoxvirus: mCherry Reporter Primary qHTS. 0.63% of 310,000 active. Vaccinia virus mCherry reporter infection, fluorescence. Potency, µM (titrated, usually from 36.5 µM), for the others: at the highest dose activity change, negative = inhibition, most hits filed as inhibitors. AID 720579, 2013; calls by dose curve; tested in A549 cells; further: nearly all actives have a fitted effect of over 35% in size
# AMA1-RON2 inh = qHTS for Inhibitors of AMA1-RON; Towards Development of Antimalarial Drug Lead: Primary Screen; Plasmodium falciparum AMA1 (3D7) - RON2 peptide interaction; AlphaScreen AMA1-biotinylated RON2 peptide binding; Potency, µM (doses to about 58.2 µM), inactives show at the highest dose activity change, negative = inhibition, actives largely listed as inhibitors; 0.2% of 360,000 active;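 further: 0% = vehicle wells and -100% = peptide control; nearly all actives have a fitted effect of over 45% in size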
#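 AMA1 (3D7) with his tag at 25 nM final met compounds first, then biotinylated RON2 peptide at 25 nM; detection used donor plus acceptor beads, 10 µg/mL apiece, read by AlphaScreen after 30 min at room temperature.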
# Pf growth 96h = Primary qHTS for delayed death inhibitors of the malarial parasite plastid, 96 hour incubation | P. falciparum luciferase reporter growth, 96 h | Potency, µM (titrated, usually from 28.7 µM), for the others: at the top dose activity change, negative = inhibition, most hits filed as inhibitors | 6.9% of 320,000 active | AID 504834, 2011
#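 96 h incubation, 37 C, 5% CO2, of luciferase-reporter P. falciparum-infected RBCs (2% hematocrit, 0.05% parasitemia final) with test compounds; endpoint luminescence.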
# Vaccinia Venus = qHTS for Stage-Specific Inhibitors of Vaccinia Orthopoxvirus: Venus Reporter Primary qHTS; AID 720580, 2013; 0.46% of 330,000 active; Potency, µM (highest dose often 36.5 µM), inactives show at the top dose activity change, negative = inhibition, usual class: inhibitors; Vaccinia virus Venus reporter expression, fluorescence; calls by dose curve; tested in A549 cells; further: nearly all actives have a fitted effect of over 30% in size
# Pf growth 48h = Primary qHTS for delayed death inhibitors of the malarial parasite plastid, 48 hour incubation; P. falciparum luciferase growth in erythrocytes, 48 h; Potency, µM (series often up to 28.7 µM), inactives show at the top dose activity change, negative = inhibition, actives largely listed as inhibitors; 5.9% of 310,000 active
#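 Luciferase-expressing parasites in RBCs, 2% Hct / 0.1% parasitemia final; RPMI 1640 + 0.5% Albumax; 37 C, 5% CO2, one generation; luminescence read-out, lower signal = inhibition.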
# The depositor's hits bear a star; i = inactive; ? = inconclusive; . = no result shown; [ ] = remark or other dose. A selection: hits, their analogues and other compounds. The true share with any hit is near 8.7%. Unless noted, the call rests on the fitted dose curve; in most records, active means well fitted curve in the direction sought with a large enough effect; inconclusive means small, poorly fitted or top-dose-only effect, or another doubt; inactive means no such curve, though single readings can be large; an effect the other way counts as inactive or inconclusive. Unless noted, on the % scale 0 is the no-effect control and ±100 the full control effect; potency means the concentration at half of the fitted maximal effect.
SMILES,Vaccinia mCherry,AMA1-RON2 inh,Pf growth 96h,Vaccinia Venus,Pf growth 48h
c1ccc(-c2cc(NCCN3CCCCC3)c3ccccc3n2)cc1,?,3.1%,?,11.2µM*,-13.7%[0.00184 µM]
Cc1ccc(NS(=O)(=O)c2cc(NC(=O)c3ccc4c(c3)NC(=O)CS4)ccc2Cl)c(C)c1,.,1.2%,7.38µM*,.,-19.0%
CCOC(=O)c1ccc2ncc3c(-c4ccccc4)nn(-c4ccc(F)c(Cl)c4)c3c2c1,-12.9%,.,.,-2.2%,.
CC(=O)NC(Cc1ccc(O)cc1)C(=O)NCC(N)C(=O)c1ccccc1 (configuration not stated),-22.4%,.,.,-14.4%,.
C=CCOc1ccc(C2C(C#N)=C(N)N(Nc3ccccc3)C3=C2C(=O)CCC3)cc1OC (configuration not stated),?,0.2%,4.65µM*,?,8.28µM*
CCOC(=O)CSc1nc2sc3c(c2c(=O)n1-c1ccc(C)cc1)CCN(C)C3,.,0.0%,2.33µM*,.,4.65µM*
CCc1nnc(SCC(=O)Nc2ccc(F)cc2F)c2cc3sc(C)cc3n12,-2.4%,.,.,-5.2%,.
O=C(CCS(=O)(=O)c1cc(Br)cc2c1N(C(=O)C1CC1)CC2)N1CCN(c2ccccc2)CC1,-14.3%,.,.,-8.4%,.
Cc1ccc(C(C)C)c(OCCCn2c(=O)oc3ccc(C)cc32)c1,3.6%,.,.,-8.9%,.
CC(C)c1ccc(NC2CCCN(C(=O)c3cccc4nccnc34)C2)cc1 (configuration not stated),.,-18.3%,4.65µM*,.,0.0%
CN(CCO)C(=O)c1cn(C2CCN(Cc3c(F)cccc3Cl)CC2)nn1,-9.4%,.,.,21.4%,.
Cc1ccccc1C(=O)O/N=C(\N)c1ccccc1,0.3%,9.2%,3.8%,-2.0%,6.0%[0.00184 µM]
O=S(=O)(Nc1ccc(Cl)cc1)c1cccc(S(=O)(=O)c2ccc(Cl)c(Cl)c2)c1,-8.7%,.,.,8.8%,.
N[C@@H](CCC(=O)N[C@@H](CS)C(=O)NCC(=O)O)C(=O)O,-5.7%,.,.,-3.1%,.
CC[C@@]12C(=O)N(c3ccccc3)C(=O)N1[C@H](c1cccc(C)c1)[C@@H]1C(=O)N(Cc3ccccc3)C(=O)[C@@H]12,-1.0%,13.3%,6.57µM*,-14.3%,?
CCOC(=O)c1c(S(=O)(=O)NCC(=O)Nc2ccc(C(C)=O)cc2)c(C)n(C)c1C,7.9%,.,.,10.1%,.
Fc1cccc(-c2cc3nc4c(c(N5CCC6(CC5)OCCO6)n3n2)CCCC4)c1,i,2.2%,13.7%,0.0%,9.28µM*
O=C(O)c1ccc(S(=O)(=O)N[C@H](Cc2ccc(C(F)(F)F)cc2)C(=O)O)cc1,.,.,-5.1%,.,20.5%
Cn1c(=O)n(Cc2ccccc2Cl)c(=O)c2c1nc1n2CCN1c1ccccc1,i,.,.,-14.7%,.
COc1ccc(C(=O)NC2CCc3ccccc32)cc1OC1CCN(C(C)=O)CC1 (configuration not stated),i,10.5%,13.1µM*,-9.4%,?
CC1CCC(C(C)C)C(OC(=O)C[n+]2cc(-c3ccc(Cl)cc3)n3c2CCCCC3)C1 (configuration not stated),i,-6.2%,2.94µM*,-6.8%,2.94µM*
Fc1ccccc1C(NCCc1ccc(Cl)cc1)c1nnc(-c2ccccc2)o1 (configuration not stated),-19.4%,.,.,-12.3%,.
Cc1cccc(NS(=O)(=O)c2ccc(C)c(C(=O)OCC(=O)Nc3cc(C)on3)c2)c1,22.4µM*,-5.1%,?,9.5%,?
Cc1cc(F)ccc1NC(=O)CN1C(=O)CCc2cc(S(=O)(=O)N3CCOCC3)ccc21,-7.7%,.,.,5.7%,.
Cc1onc(-c2ccccc2Cl)c1C(=O)Nc1ccc(N2CCOCC2)cc1,.,-12.1%,?,-12.9%,?
O=C(N/N=C/c1cccc(Br)c1)c1ccc(Br)cc1,i,10.8%,37.2%,?,-4.2%
O=[N+]([O-])c1ccc(-c2ccc(/C=N/Nc3nc(N4CCCCC4)nc(N4CCCCC4)n3)o2)cc1,-0.5%,14.1%,-60.0%,3.6%,?
CCOc1ccc(NC(=O)CN(C)C(=O)c2cc(S(=O)(=O)N(C)C)ccc2N2CCCC2)cc1OCC,-9.9%,-2.8%,-19.5%,-16.3%,10.4µM*
CCOC(=O)C1CCN(Cc2cc(Cl)c3ccccc3c2O)CC1,?,-13.5%,1.17µM*,6.1%,1.17µM*
